Our source for the growth values is PubChem BioAssay (NCI).

Compounds without any hit were thinned out: in the full panel of roughly 83,000, 20% have a hit.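 96-well plates, one dose, 48 hours. Percent growth reported; active if below 10.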 Values without a mark were called inactive. Active and inactive are the calls of the source.

In this experiment the test system is NCI-H322M lung. Briefly: NCI-60 one-dose screen, 48 h (100 = growth as untreated, 0 = no growth, -100 = all killed). The settings on record: 10 µM unless noted.
For the compound `CC1Cc2c(Cl)ncnc2N(C)c2ccc(F)cc21` (stereo not given), the growth was 99.5%. Then `N#CC1=C(N)Oc2c(sc3c(Br)cccc23)C1c1ccc(F)cc1` (stereo not given), with 41.3%; and `COc1ccc(/C(C)=C(/c2ccc(OCCCN(C)C)cc2)c2ccc(OC(=O)Cc3ccccc3)cc2)cc1`, with 98.3%; and `O=C1Nc2ccccc2[C@]12CC(c1ccccc1)=NN2`, with 59.6%.

In the case of `CN(CCOc1ccc(C#N)cc1)CCOc1ccc(C#N)cc1`, the growth is 87.1%. Next, `Cc1ccc(Sc2nnc(/N=C3\C(=O)Nc4ccccc43)s2)cc1`: 97.1%; `Cn1cc(-c2nonc2-c2c[nH]c3ccc(Br)cc23)c2cc(Br)ccc21`: 32.1%. Next, `Cc1ccc(NC(=S)NNC(=S)NNc2ccccc2)cc1C`: 85.5%; `COc1ccc(-c2csc(N(C(=O)N3CCN(c4cc5c(cc4F)c(=O)c(C(=O)O)cn5C4CC4)CC3)c3ccccc3)n2)cc1`: 4.9% (active); `O=[N+]([O-])c1ccc(N/N=C(/C(=N/Nc2ccc([N+](=O)[O-])cc2)c2ccccc2)c2ccccc2)cc1`: 81.1%. Regarding `CCCCCCCCn1ccc2cc(NC(=O)CN3CCN(c4nc(C)cc(Cl)n4)CC3)ccc21`, the growth is 87.8%.

In the case of `COc1ccc(-c2cc(-c3ccc(Cl)cc3)c(C#N)c(=O)n2CCCCC(=O)Nc2ccccc2N)cc1`, the growth was 63.8%. As to `CCOC(=O)c1c2c(n3ccc(C)cc13)C(=O)c1ccccc1C2=O`, the growth is 77%. Then `COc1ccc(-c2nc3c(c(-c4ccccc4)nn3-c3ccccc3)c(-c3ccc(N4CCN(C)CC4)cc3)c2C#N)cc1`, with 97.5%. With `Cc1ccc(-n2c(=S)[nH]c3sc4c(c3c2=O)CCC(=O)C4)cc1`, the growth is 89.5%. Next, `COc1cc(-c2cc(-c3ccc(N(C)C)cc3)nc(N3CCC(O)CC3)c2C#N)cc(OC)c1OC`: 25.8%; `O=Cc1ccc([N+](=O)[O-])s1`: 98.4%. As to `CC1=NN(c2nc(SCC(=O)Nc3nc4ccc(C)cc4s3)nc(-c3ccccc3)c2C#N)C(=O)C1`, the growth was 96.7%. Then `O=C(CSc1nc(-c2ccccc2)[nH]c1S(=O)(=O)c1ccccc1)NC1CC1`, with 105%; and `Nc1ncnc2c1N=C(c1ccc3c(c1)OCO3)CC(c1cccc(Nc3ccnc4cc(Cl)ccc34)c1)N2` (stereo not given), with 76.2%. Then `O=C(CN1C(=O)CCC1=O)Nc1ncc(Cc2ccc(F)cc2)s1`, with 102%.

For `Cn1cc(-c2csc(-c3ccc(Cl)cc3)n2)c2cccnc21`, the growth was -8.35% [100 µM] (active). Then `CN(Cc1ccc(C(F)(F)F)cc1)CC(O)C(=O)Nc1ccc(Cl)cc1` (stereo not given), with 42.4%; and `CCCCCOc1ccc(C(=O)/C(Br)=C/C(=O)O)cc1`, with 104%; and `CCN(CC)CCCN1C(=O)c2c(c(C)c3c(oc4cc(O)ccc43)c2C)C1=O`, with 92.5%. Then `CCOP(=O)(OCC)c1nc(-c2ccccc2)oc1NCc1cccnc1`, with 106%. Then `O=C(CCC(=O)N/N=C/c1ccccc1O)N/N=C/c1ccccc1O`, with 29.3%; and `S=C(Nc1ccc(-c2nc(N3CCOCC3)c3cccn3n2)cc1)Nc1cccnc1`, with 35.7%; and `N#Cc1c(N)nnn1Cc1cc(=O)oc2c1ccc1ccccc12`, with 102%.

On to `Fc1ccc2[nH]cc(-c3nonc3-c3c[nH]c4ccc(Br)cc34)c2c1`, for which the growth is 35.9%. Then `O=Nc1c(-c2c(O)[nH]c3ncccc23)[nH]c2ccccc12`, with 30.7%; and `Fc1cccc(CNc2c3ccccc3nc3ccccc23)c1F`, with 63.4%; and `CCn1c(=S)sc2c(Nc3ccc(F)cc3)nc(-c3cccnc3)nc21`, with 76.5%. Next, `CC(C)(C)n1cc(-c2ccnc(NCCNS(=O)(=O)c3cccc(F)c3)c2)c(-c2ccccc2)n1`: 97.8%; `Cc1cc2c(O)c(-c3cc(Cl)ccc3Cl)c3sc(=O)oc3c2cc1C`: 89.8%. Next, `Fc1ccc(-c2nn(-c3ccccc3)cc2-c2nc3ccccc3o2)cc1`: 107%; `OB(O)c1cccc(-c2nc3ccc4[nH]ncc4c3c3c2CCCC3)c1`: 45%. Take `O=C(CSc1nc2ccc([N+](=O)[O-])cc2[nH]1)Nc1ccc(F)cc1`: the growth is 86.5%. For `CNC(=O)c1c(NC(=O)c2ccc(C(F)(F)F)cc2)sc2c1CCC(=O)C2`, the growth is 29.5%. Then `N#Cc1cccc(NC(=O)c2oc3ccccc3c2-c2cnn(-c3ccccc3)c2)c1`, with 74.1% [50 µM].
